Source: PMC7819943, “Rice protein-binding microarrays: a tool to detect cis-acting elements near promoter regions in rice”
The full ranking holds about 35,000 sequences; the median of “fluorescence intensity (a.u.)” is about 10,000, and the highest 2% start at about 52,000. What follows is part of a selection rich in the highest values, with near analogues and random picks from the rest.

Target: T1, OsWOX13 (Oryza sativa, UniProt Q5QMM3 1-267)
T1 sequence: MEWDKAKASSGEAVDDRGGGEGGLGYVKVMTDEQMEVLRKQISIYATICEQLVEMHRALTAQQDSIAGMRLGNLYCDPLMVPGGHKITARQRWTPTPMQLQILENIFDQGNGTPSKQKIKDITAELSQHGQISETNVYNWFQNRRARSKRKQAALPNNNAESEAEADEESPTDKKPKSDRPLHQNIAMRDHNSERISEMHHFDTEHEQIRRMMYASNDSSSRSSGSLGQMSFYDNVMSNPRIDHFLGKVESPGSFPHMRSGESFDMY
Experiment: protein-binding microarray (RPBM); PBS, 2% BSA, 51.3 ng/ul salmon testes DNA, 50 uM zinc acetate, 200 nM TF, 25 C, 1 h; high values mean tight binding
Settings: protein: recombinant; tags: N-terminal polyhistidine and DsRed monomer fusion (pET32a); label: CyDye5-dUTP incorporated in the synthesized complementary strand; 3' TTTTT single-stranded linker to array surface; dsDNA, one strand shown
In short: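 Binding signal is reported as fluorescence intensity per feature (arbitrary units) from an Axon 4000B scanner. Incubation used 200 nM of each Ni–NTA-purified, N-terminally polyhistidine- and DsRed-fused transcription factor from E. coli BL21-CodonPlus on a double-stranded custom Agilent array for 1 h at 25 °C, with 50 µM zinc acetate in the buffer, followed by washing.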

Row | Sequence | binding signal
1 | CACTCTTGCATTTCTTTGATTGCAAATTTCCAAGGCAGAACGGAGTCACCTAGTGCAG | 5250 fluorescence intensity (a.u.)
2 | GGGCTGTTTAGTTTTGGATTGATTGAGCAATGTAATATAACGGAGTCACCTAGTGCAG | 22200 fluorescence intensity (a.u.)
3 | GGCAGCAAGACCAATTTTAATTGAAGACCACGGAAGGAGCCGGAGTCACCTAGTGCAG | 3450 fluorescence intensity (a.u.)
4 | ATTAAAATTATGAAATTTTAATGATTCATTAATCTCAAGACGGAGTCACCTAGTGCAG | 14100 fluorescence intensity (a.u.)
5 | TCGTAAAATTAATTGTAAATTGTAATATGATAACAAGGCCCGGAGTCACCTAGTGCAG | 33100 fluorescence intensity (a.u.)
6 | TTTAATTGGTTAAATGAACTATGTAATGTTATAATTATATCGGAGTCACCTAGTGCAG | 33200 fluorescence intensity (a.u.)
7 | GTGTAATTATACTATAATTGTACTGTAATTACATCTGTCACGGAGTCACCTAGTGCAG | 56600 fluorescence intensity (a.u.)
8 | TTGCTGATTGTGAATGGTGGGTGCAAGGATACACTTTTCGCGGAGTCACCTAGTGCAG | 23900 fluorescence intensity (a.u.)
9 | GAAGTGATTGATATTTGAGCAATTAGTCCGTTGTCAGGGTCGGAGTCACCTAGTGCAG | 62400 fluorescence intensity (a.u.)
10 | CTGTTTGATTTAGCTTAGGATTATTAGGTGTAAGCTGAAACGGAGTCACCTAGTGCAG | 3910 fluorescence intensity (a.u.)
11 | ATTATCCATTCAATCAAAACAAGCAGGACTACTAGAAAGCCGGAGTCACCTAGTGCAG | 8940 fluorescence intensity (a.u.)
12 | TCCATAATTAGCGGCTGATTACTGTAGCATCACTGTAGCACGGAGTCACCTAGTGCAG | 31200 fluorescence intensity (a.u.)
13 | CCCCATCTGTATTTTAAATTTATATCCGCCACTGATTGTACGGAGTCACCTAGTGCAG | 4240 fluorescence intensity (a.u.)
14 | AGTTAATAACAAGAAATTATTCATTTAAATTTAGGGCAAACGGAGTCACCTAGTGCAG | 9460 fluorescence intensity (a.u.)
15 | TGAAAATGATTTGGGATGGCATTTCAGCGGGTTGGGCTCACGGAGTCACCTAGTGCAG | 22000 fluorescence intensity (a.u.)
16 | GGGAAGACGAGATTGAGTGGATCAAAAGCCCTAAACCAATCGGAGTCACCTAGTGCAG | 8660 fluorescence intensity (a.u.)
17 | AAACGATTGATCACAATCCACGCATCGTGCCTCTCTCGCCCGGAGTCACCTAGTGCAG | 14300 fluorescence intensity (a.u.)
18 | AAGCCTAATTAATCCATCCTTAGCAGATGTGGGTTACCGTCGGAGTCACCTAGTGCAG | 8630 fluorescence intensity (a.u.)
19 | ATCTTTAATTTTGATATTTAATTTTAATCATTGGAAAGGGCGGAGTCACCTAGTGCAG | 25000 fluorescence intensity (a.u.)
20 | AATAAAATAATAATTATATAATTTTAGTAAGATAATTGAACGGAGTCACCTAGTGCAG | 19200 fluorescence intensity (a.u.)
21 | CCGAATTTCTATTATTTCTTAATTGTATTTCTATATGGACCGGAGTCACCTAGTGCAG | 7410 fluorescence intensity (a.u.)

Row | Sequence | binding signal
22 | TTTTATAATGATACTTAATTAATCATGTGCTAATAATCACCGGAGTCACCTAGTGCAG | 9330 fluorescence intensity (a.u.)
23 | ATAATTTTGAAATTATTAACATGATATAAATGAGATAGAGCGGAGTCACCTAGTGCAG | 16200 fluorescence intensity (a.u.)
24 | GTTTAATTAATTATATGTTAATGATTTTCTTTTCATGCCCCGGAGTCACCTAGTGCAG | 65400 fluorescence intensity (a.u.)
25 | CAGTGTGATTGACTGTTGAGGCGGAGTCGGAGCTGCTTGTCGGAGTCACCTAGTGCAG | 50900 fluorescence intensity (a.u.)
26 | AACTTATTCCAATTATCAAACTCCGCTGCTCAACCAGGCCCGGAGTCACCTAGTGCAG | 5860 fluorescence intensity (a.u.)
27 | ACCAATCACAACCATTCTTCTTCACTTACTTTCTCTTTTCCGGAGTCACCTAGTGCAG | 6630 fluorescence intensity (a.u.)
28 | GAATGATTGTGGATGATGAAATAAATACTGCTCTTGTCAGCGGAGTCACCTAGTGCAG | 33400 fluorescence intensity (a.u.)
29 | CTCGCCGTCCATCCTTCCCTGCGTCCAATCCCCACCCTCCCGGAGTCACCTAGTGCAG | 60200 fluorescence intensity (a.u.)
30 | TCACGATTAATTATATCATCATTTTGTATCCTTTGATTTCCGGAGTCACCTAGTGCAG | 25200 fluorescence intensity (a.u.)
31 | ATTTGATTGTATATTGTACTAGTGCTACTACTACGTGGAGCGGAGTCACCTAGTGCAG | 60400 fluorescence intensity (a.u.)
32 | GCAAATGTAGGTAAGATTGAGATTGACTTTATGTGGGTCCCGGAGTCACCTAGTGCAG | 12500 fluorescence intensity (a.u.)
33 | TGTGATTAAATGATTCCTCCAGTGCTATATGCCTATATAACGGAGTCACCTAGTGCAG | 17500 fluorescence intensity (a.u.)
34 | AAGGTTGTTAATTACAAACCATGTTTCGTACTACAACTCTCGGAGTCACCTAGTGCAG | 4580 fluorescence intensity (a.u.)
35 | ACACACAGCGGCAAAATTGACACATTACACATCAGGAATCCGGAGTCACCTAGTGCAG | 5060 fluorescence intensity (a.u.)
36 | TATAGATTAGAGAATTAGTGGAGAACAAAATATAATAAAGCGGAGTCACCTAGTGCAG | 5050 fluorescence intensity (a.u.)
37 | TAATAATTTATTATGTGTATGTGTATGGCTAGGATACAGCCGGAGTCACCTAGTGCAG | 16500 fluorescence intensity (a.u.)
38 | GGTATTACTGACTGGATTACCATGTGTGCGTCACATCGGACGGAGTCACCTAGTGCAG | 6490 fluorescence intensity (a.u.)
39 | CCTAATTTCTAACATTATATTGTTGCTTAGTGTACTAACTCGGAGTCACCTAGTGCAG | 18700 fluorescence intensity (a.u.)
40 | CAAACGGGTAATTAACTGGGATTAATTTGCCATAAGCCGACGGAGTCACCTAGTGCAG | 53100 fluorescence intensity (a.u.)
41 | CATCATGATTTGATGATGGATTAATTATGCTTAATAAATTCGGAGTCACCTAGTGCAG | 55300 fluorescence intensity (a.u.)
42 | TTTACTCATGATTACGCTAATTATTCCACTCAATTCTCACCGGAGTCACCTAGTGCAG | 26100 fluorescence intensity (a.u.)
